# Reference: PubChem BioAssay (Tox21)
# Unmarked numbers belong to inactive results. Inconclusive results are not listed. Where a call stands in place of a potency, no number is given. Calls of active or inactive are those of the source. Unless noted, calls come from the whole dose curve; as a rule, active = well fitted curve in the direction sought with a large enough effect in the repeat runs; inconclusive = weak or mixed curves; inactive = no such curve, though single readings can be large; an effect the other way counts as inactive or inconclusive.
# Legend:
# [1] = qHTS assay to identify small molecule agonists of H2AX (AID 1224845; active = well fitted activation curve with a large enough effect in the signal ratio in the repeat runs, not every such curve was filed as active; the % refers to the signal ratio)
# Method in brief: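 Wild-type CHO-K1 cells plated overnight, then exposed 3 hr at 37C to compounds at 15 concentrations (0.76% DMSO). Lysed, then HTRF anti-pH2AX(S139)-cryptate/anti-H2AX-d2 detection after 24 hr at room temperature; emissions 665 and 620 nm.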
# [2] = qHTS assay to identify small molecule agonists of the hypoxia (HIF-1) signaling pathway (AID 1224846; active = well fitted activation curve with a large enough effect in the signal ratio in the repeat runs, not every such curve was filed as active; the % refers to the signal ratio)
# Method in brief: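 HRE-bla ME-180 cells (beta-lactamase reporter under hypoxia response element) were plated at 2,000 cells/well in medium with 0.5% dialyzed FBS, rested 5 hrs, then given compounds in DMSO for 17 hrs at 37C, 5% CO2. Reporter induction was read with CCF4-AM FRET substrate.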
# [3] = qHTS assay to identify small molecule agonists of H2AX - cell viability counter screen (AID 1224847; calls by dose curve; note: top concentration of the series differs between compounds; nearly all actives have a fitted effect of over 30% in size)
# Method in brief: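 Quantitative HTS viability measurement: CHO-K1 wild-type cells in serum (10% FBS) medium, short 3 hr drug exposure at 37C with 0.76% DMSO, CellTiter-Glo luminescent detection.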
# [4] = qHTS assay to identify small molecule antagonists of the estrogen related receptor (ERR) signaling pathway from Tox21 library (AID 1224848); note: nearly all actives have a fitted effect of over 50% in size; note: potency is the fitted concentration of half-maximal effect
# Method in brief: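 Cells: ERR line, 2,000/well; 6 h preincubation 37 C/5% CO2. Cpd in DMSO via pin tool; 18 h, 37 C. ONE-Glo, 30 min RT, luminescence.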
# [5] = qHTS assay to identify small molecule agonists of the estrogen related receptor (ERR) signaling pathway from Tox21 library (AID 1224849; calls by dose curve; note: nearly all actives have a fitted effect of over 15% in size); details: ERR reporter cell line, ONE-Glo luciferase, 18 h; at 92.4 µM (top of the series) unless noted
# Method in brief: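 ERR reporter cell line (NTP) seeded, rested 6 h at 37 C/5% CO2, then pinned with Tox21 compounds in DMSO. After 18 h at 37 C, ONE-Glo luciferase luminescence was read following 30 min at room temperature.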
# [6] = qHTS RealTime-Glo MT Cell Viability Assay in HepG2 cells - 24 hour (AID 1224867); note: nearly all actives have a fitted effect of over 50% in size
# Method in brief: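 Cells + NanoLuc/prosubstrate dispensed (600 cells/well) → 5 h at 37 C/5% CO2 → compounds in DMSO transferred → 40 h incubation at 37 C, luminescence read at 0, 8, 16, 24, 32, 40 h.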
# [7] = qHTS RealTime-Glo MT Cell Viability Assay in HEK293 cells - 32 hour (AID 1224868); note: top concentration of the series differs between compounds; nearly all actives have a fitted effect of over 50% in size
# Method in brief: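 Tox21 10K qHTS, HEK293, 600 cells/well, RealTime-Glo reagent co-dispensed with cells; 5 h preincubation, compound by pintool, 37 C, luminescence at 0–40 h.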
# [8] = A CellTox Green Cytotoxicity Assay to monitor cytotoxicity in HEK293 cells - 0 hour (AID 1224869); note: nearly all actives have a fitted effect of over 50% in size
# Method in brief: (§1)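 HEK293 cells premixed with CellTox Green dye were seeded at 600 cells/well and left 5 h at 37 C/5% CO2 before pin transfer of 23 nL compound in DMSO. Fluorescence from dye bound to dead-cell DNA was read during 40 h treatment.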
# [9] = qHTS RealTime-Glo MT Cell Viability Assay in HepG2 cells - 40 hour (AID 1224870); note: nearly all actives have a fitted effect of over 50% in size
# Method in brief: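 HepG2 cells mixed with RealTime-Glo MT reagents (NanoLuc plus cell-permeant prosubstrate) were seeded at 600 cells/well, incubated 5 h at 37 C/5% CO2, then pinned with compounds in DMSO; nonlytic luminescence tracked viability during 40 h treatment.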
# [10] = A CellTox Green Cytotoxicity Assay to monitor cytotoxicity in HEK293 cells - 40 hour (AID 1224871); note: nearly all actives have a fitted effect of over 45% in size; note: potency is the fitted concentration of half-maximal effect
# Method in brief: as §1
Compound,Potency [1],outcome [2],Potency [3],Potency [4],"activity change, positive = activation [5]",Potency [6],Potency [7],Potency [8],Potency [9],Potency [10]
Cc1cc(CC(=O)O)c(C)n1-c1ccc(Cl)cc1,inactive,inactive,inactive,inactive,-14.3% [at 42.5 µM],inactive,inactive,inactive,inactive,inactive
O=C(O)[C@@H]1[C@H]2C[C@H]3c4[nH]c5ccccc5c4CCN3C[C@@H]2CC[C@@H]1O,inactive,inactive,inactive,inactive,1.64% [at 42.5 µM],inactive,inactive,inactive,,inactive
O=C(O)c1cccc(N(Cc2cccnc2)c2ccc(OC(F)F)c(OC(F)F)c2)c1,inactive,inactive,inactive,61.1 µM (active),-33.2%,,inactive,inactive,,inactive
O=CNc1ccccc1,inactive,inactive,inactive,inactive,-1.57%,inactive,inactive,inactive,inactive,inactive
C1=Cc2ccccc2C1,inactive,inactive,inactive,inactive,2.75%,inactive,inactive,inactive,inactive,inactive
C=C(C)C(=O)OCCOc1ccccc1,inactive,inactive,inactive,inactive,3.64%,inactive,inactive,inactive,,inactive
CCN(CC)CCOC(=O)C1(c2ccccc2)CCCC1,inactive,inactive,inactive,inactive,0.628% [at 42.5 µM],inactive,inactive,inactive,inactive,inactive
CC(=O)OC/C=C/c1ccccc1,inactive,inactive,inactive,inactive,0.279%,inactive,inactive,inactive,inactive,inactive
Cc1occc1S,inactive,inactive,inactive,inactive,9.5%,inactive,inactive,inactive,,inactive
Cc1ccccn1,inactive,inactive,inactive,inactive,1.44%,inactive,inactive,inactive,inactive,inactive
O=C(O)C(c1ccc(Cl)cc1)c1ccc(Cl)cc1,inactive,inactive,inactive,inactive,-7.31%,inactive,inactive,inactive,,inactive
COC(=O)C(C)=O,inactive,inactive,inactive,inactive,-4.12%,inactive,inactive,inactive,inactive,inactive
O=C(O)COC(=O)Cc1ccccc1Nc1c(Cl)cccc1Cl,inactive,inactive,inactive,inactive,1.12% [at 42.5 µM],inactive,inactive,inactive,inactive,inactive
Cc1cc(NC(=O)C(=O)O)cc(C)c1Oc1ccc(O)c2c1CCC2,inactive,inactive,inactive,inactive,1.77%,inactive,inactive,inactive,inactive,inactive
CCN(CC)CCc1nc(-c2ccccc2)no1,inactive,inactive,inactive,inactive,0.733% [at 42.5 µM],inactive,inactive,inactive,inactive,inactive
O=[N+]([O-])c1cccc(Cl)c1Cl,inactive,inactive,inactive,inactive,2.5%,inactive,inactive,inactive,inactive,
CCc1nn(C2CCCCC2)c2cc(C3(C#N)CCC(C(=O)O)CC3)ccc12 (configuration not stated),inactive,inactive,inactive,48.6 µM (active),-46.5%,inactive,inactive,inactive,inactive,inactive
CC(=O)[C@@]1(O)CC[C@H]2[C@@H]3C[C@H](C)C4=CC(=O)CC[C@]4(C)[C@H]3CC[C@@]21C,inactive,inactive,inactive,23.7 µM (active),-36.6% [at 42.5 µM],inactive,,inactive,inactive,inactive
CCCc1ccccc1,inactive,inactive,inactive,inactive,2.82%,inactive,inactive,inactive,inactive,inactive
CC(=O)/C(C)=C/C1C(C)=CCCC1(C)C (configuration not stated),inactive,inactive,inactive,inactive,5.66%,inactive,inactive,inactive,inactive,17.4 µM (active)
